# Laboratory results reported in PubChem BioAssay AID485297 (National Center for Advancing Translational Sciences (NCATS), 2010).
# Among all 320,000 compounds or so, about 9,100 (2.8%) were called active. Inconclusive results (about 3%) are left out. Calls come from the whole dose curve; as a rule, active = well fitted activation curve with a large enough effect; inconclusive = small, poorly fitted or top-dose-only effect; inactive = no such curve, though single readings can be large or run the other way. What follows is part of a selection rich in actives, with near analogues and random picks from the rest.
# Assay: qHTS Assay for Rab9 Promoter Activators; note: nearly all actives have a fitted effect of over 60% in size; for activation, negative = inhibition: % of control where 0% means no effect
# Details: Huh7 Rab9 promoter-luciferase reporter, luminescence, 24 h; series mostly up to 9.22 µM; activation, negative = inhibition: at the top concentration
# Method in brief: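 Cells were plated at 1500 per well in reduced-serum medium with 10% FBS and left 2 h. Compound in DMSO was then added for 24 h at 37 °C. Reporter signal was read by luminescence after 10 min with luciferase detection reagent.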
# Potency is the fitted concentration of half-maximal effect.
SMILES,Potency,"activation, negative = inhibition"
CC(=O)c1cc(C#N)c(SCC(=O)C(C)(C)C)nc1C,2510 nM (active),
CCCN(CCC)c1ccc(C(O)c2nnc(-c3ccccc3)o2)cc1 (configuration not stated),,25.4% (inactive)
CC(=O)NC12CC3CC(C1)CC(C(=O)N1CCN(C(=O)c4ccco4)CC1)(C3)C2,,2.91% (inactive)
COc1ccc(N(CCC(=O)NCCc2ccccc2)S(=O)(=O)c2ccc(C)cc2C)cc1,,20.1% (inactive)
CCCN(CC(=O)Nc1ccccc1C)C(=O)c1ccc2[nH]c3c(c2c1)CC(C)CC3 (configuration not stated),,1.6% (inactive)
COc1cc2ccccc2cc1C(=O)Nc1nc(C)c(C(C)=O)s1,3980 nM (active),
Cc1nc2cc(NC(=O)Nc3cccc(F)c3)ccc2n1C,89.1 nM (active),
O=C(Nc1cccc(NC(=O)c2cccc(F)c2)c1)c1ccccc1,,-7.19% (inactive)
O=C1N/C(=N\N=C\c2ccco2)SC1Cc1ccc(F)cc1 (configuration not stated),,0.456% (inactive)
CN(C(=O)CSc1nnc(C2CC2)n1C)C1CCCc2ccccc21 (configuration not stated),,-6.33% (inactive)
O=C(N/C(=C\c1ccc([N+](=O)[O-])cc1)C(=O)N1CCOCC1)c1cccc(Br)c1,,-1.18% (inactive)
CC(=O)c1sc(N/N=C/c2ccc(C(C)C)cc2)nc1C,794 nM (active),
O=C(c1cc(-c2ccccc2O)on1)N1CCCC1,3980 nM (active),
CCc1nnc(NC(=O)C2CCN(C(=O)c3ccccc3C)CC2)s1,,-6.02% (inactive)
CC(C)(C)C(=O)OCc1nc(-c2ccc(O)c(O)c2)cs1,,9.03% (inactive)
O=C1/C(=C/c2ccc3c(c2)OCO3)CCC/C1=C\c1ccc2c(c1)OCO2,,-1.72% (inactive)
O=C(CCNS(=O)(=O)c1ccc(Br)cc1)NCC1CCCO1 (configuration not stated),,1.91% (inactive)
CN(CC(=O)NCCc1ccc(F)cc1)CC(=O)Nc1ccc(F)c(F)c1F,,-3.52% (inactive)
O=C(Nc1ccc(NC(=O)c2ccco2)c(Cl)c1)c1cccc([N+](=O)[O-])c1,,2.88% (inactive)
CCn1ccnc1CN(C)C(=O)c1ccc2nc(Cc3ccc(OC)cc3)oc2c1,,0.954% (inactive)
COC(=O)c1ccc(C(=O)NC2CC(C)(C)Cc3c2cnn3-c2ccc(F)cc2)nc1 (configuration not stated),,0.0943% (inactive)
O=C(Nc1ccc2sc3ccccc3c(=O)c2c1)c1ccccc1Cl,2820 nM (active),

SMILES,Potency,"activation, negative = inhibition"
Cc1ccc(OCc2cc(C(=O)N(C)CCc3ccccc3)no2)cc1C,3980 nM (active),
COc1ccccc1CNC(=O)CCCN1C(=O)NC2(CCCC2)C1=O,,-12.7% (inactive)
COc1ccc(C(=O)NC(=S)Nc2ccc(Cl)cn2)cc1OC,,-0.572% (inactive)
COc1ccc(C(=O)/C=C/Nc2ccccn2)cc1,100 nM (active),
O=C(c1ccc(Cl)c(S(=O)(=O)N2CCCCCC2)c1)N1CCN(c2ccc(O)cc2)CC1,,2.27% (inactive)
CCC(C)N(C)C1CCN(C(=S)Nc2ccc(OC)cc2)CC1 (configuration not stated),,0.502% (inactive)
CC(=O)Nc1ccc(NC(=O)COc2ccc(-c3ccccc3)cc2)cc1,,-5.02% (inactive)
COc1ccc2oc(-c3cccc(NC(=O)CSc4ccc(Cl)cc4)c3)nc2c1,3550 nM (active),
O=C(c1cn(-c2ccccc2)nc1-c1cccnc1)N1CCN(S(=O)(=O)c2ccccc2F)CC1,,0.673% (inactive)
O=C(COc1cccc(-n2cnnn2)c1)NCCC1=CCCCC1,,-3.87% (inactive)
COc1ccccc1C(=O)Nc1ccc(C)c(S(=O)(=O)N2CCCCC2)c1,,-2.68% (inactive)
O=C(CN(CC1CCCO1)C(=O)CNS(=O)(=O)c1ccc(F)cc1)NCc1ccco1 (configuration not stated),,-15.8% (inactive)
O=C(Nc1ccc(Cl)cc1)OCc1cc(-c2ccccc2)on1,,0.695% (inactive)
Cc1ccc2c(c1)c1ncnc(N3CCc4ccccc4C3)c1n2C,,28.8% (inactive)
CSc1ccc(Cl)c(C(=O)OCC(=O)N2CCNC2=O)c1,,-0.409% (inactive)
CC(C(=O)N(C)CC(=O)Nc1ccccc1C(F)(F)F)N1C(=O)c2ccccc2C1=O (configuration not stated),,0.587% (inactive)
COc1ccc(C)cc1NC(=O)c1cc(-c2ccccc2)nc2c1cnn2C(C)C,,0.172% (inactive)
CCOc1cc(/C=C/C(=O)OCC(=O)NCCN2C(=O)CSC2=O)ccc1OCC(C)C,,18.5% (inactive)
Cc1cccc(OCCC(=O)OCc2csc(CC(=O)Nc3ccccc3C)n2)c1,,-2.11% (inactive)
Cc1cc(NC(=O)CN2C(=O)NC(CCc3ccccc3)C2=O)no1 (configuration not stated),,-0.496% (inactive)
O=C(c1cc(COc2ccc(F)c(F)c2)on1)N1CCOCC1,,23.1% (inactive)
CCc1nc(Nc2ccc(NC(C)=O)cc2)c2oc3ccccc3c2n1,,11.8% (inactive)

SMILES,Potency,"activation, negative = inhibition"
Cc1cc(NS(=O)(=O)c2ccc(NC(=O)c3cccnc3)cc2)nc(C)n1,,-0.278% (inactive)
Cc1ccc(SCC(=O)Nc2ccc3c(c2)OCCO3)cc1,3160 nM (active),
CC(=O)Oc1ccc(-c2cccc(C(=O)N3CCCCC3)c2)cc1,,11.6% (inactive)
O=C(/C=C/c1ccccc1[N+](=O)[O-])OCC(=O)N1CCCC1,,-1.9% (inactive)
COc1ccc(/C=C/c2nnc(NC(=O)C(C)C)s2)cc1,,24.8% (inactive)
Cc1nn(Cc2ccccc2)c(C)c1CNC(=O)c1ccc(F)c(S(=O)(=O)N2CCOCC2)c1,,-2.2% (inactive)
O=C(Nc1ccccc1Cl)c1ccc2nsnc2c1,2510 nM (active),
CCCn1nc(C(=O)OCc2nc(N)nc(Nc3ccccc3C)n2)c2ccccc2c1=O,,-5.96% (inactive)
CCOc1ccc(N/C=C/C(=O)c2ccccc2)cc1,316 nM (active),
O=C(c1cc(-c2ccc(O)cc2)on1)N1CCCc2ccccc21,,17% (inactive)
O=C(Nc1cccc(F)c1)NC1CCCCCCC1,3550 nM (active),
O=C(COC(=O)c1cc(S(=O)(=O)N2CCOCC2)ccc1Cl)NCCc1ccccc1,,19.9% (inactive)
N#Cc1ccc(OCc2nnc(-c3ccc([N+](=O)[O-])cc3)o2)cc1,,29.6% (inactive)
CCCCN(C(=O)c1nn(C)c(=O)c2ccccc12)c1c(N)n(CCC)c(=O)[nH]c1=O,,-1.21% (inactive)
Cc1ccc2sc(NNC(=O)c3ccc4c(c3)OCCO4)nc2c1C,,-6.32% (inactive)
COc1ccc(NS(=O)(=O)c2ccc3oc(SCC(N)=O)nc3c2)cc1,,-5.39% (inactive)
O=C(Nc1ccc2oc(-c3ccc4ccccc4c3)nc2c1)c1cccs1,1260 nM (active),
CCOC(=O)c1ccc(NC(=O)C2CC(=O)N(c3ccc4c(c3)OCCO4)C2)cc1 (configuration not stated),,-3.72% (inactive)
O=C(CN1CCCCCC1)Nc1ccc(Br)cc1[N+](=O)[O-],,2.95% (inactive)
O=C(O)c1cccc(N2C(=O)Nc3ccccc3N2O)c1,,-0.52% (inactive)
COc1cccc(CC(=O)Nc2nc(-c3ccc(OC)c(OC)c3)cs2)c1,,-3.51% (inactive)
CC1CCCCC1NC(=O)COC(=O)Cc1ccc(Cl)cc1 (configuration not stated),,1.14% (inactive)

SMILES,Potency,"activation, negative = inhibition"
CC(=O)Nc1ccc(S(=O)(=O)Nc2ccc(N3CCOCC3)c(F)c2)cc1,,5.03% (inactive)
Cc1nc(-c2ccc(F)cc2)c(CC(=O)N(C)CC(=O)Nc2c(C)cccc2C)s1,,7.06% (inactive)
CCN(CC)c1ccc2oc(=O)c(C)nc2c1,,-3.4% (inactive)
C/C(=N\Nc1nc(Nc2ccccc2)nc(N2CCOCC2)n1)c1cccs1,,-9.1% (inactive)
CCn1c2ccc(F)cc2c2nnc(SCCN3CCOCC3)nc21,,0.369% (inactive)
O=C(CNC(=O)c1ccc2ccccc2c1)Nc1ncccc1O,,10.7% (inactive)
CC(C)OC(=O)c1sc2nc3c(cc2c1N)C(=O)CCC3,3550 nM (active),
Cc1ccc(-c2nc3c(cnn3-c3ccccc3)c(=O)o2)cc1,,-6.29% (inactive)
COc1cccc(-c2ccc3c(c2)S(=O)(=O)c2cccc(C(=O)O)c2C3=O)c1OC,,-4.96% (inactive)
O=C(Nc1nnc(C2CC2)s1)c1ccccn1,447 nM (active),
O=C(c1cc(COc2c(F)cccc2F)on1)N1CCSCC1,3160 nM (active),
Cc1sc2ncn(CC(=O)NCCCC(=O)NCc3ccc(F)cc3)c(=O)c2c1C,,1.73% (inactive)
Cc1cccc(-n2ncc(Cl)c(Cl)c2=O)c1,,-53.7% (inactive)
Cc1ccc(NC(=O)NC(=O)c2ccccc2)cc1F,398 nM (active),
COc1ccc(-c2nn(-c3ccccc3)cc2/C=C\C(=O)Nc2ccc(C(=O)O)cc2)cc1,,-2.58% (inactive)
Cc1ccc(-c2cn3cc([N+](=O)[O-])ccc3n2)cc1,355 nM (active),
O=C(NCc1ccc2c(c1)OCO2)c1ccc(Cl)s1,,13% (inactive)
Cc1ccnc(NC(=O)c2ccco2)n1,,-3% (inactive)
O=C(COC(=O)CNC(=O)C1CCCCC1)Nc1cccc(F)c1,,1.46% (inactive)
N#CC1(NC(=O)COC(=O)CCN=C2NS(=O)(=O)c3ccccc32)CCCCC1,,3.55% (inactive)
Cc1cccc(/C(N)=N/OC(=O)c2ccccc2Cl)c1,891 nM (active),
CC(C)C(=O)NCc1cc(-c2ccc(Cl)cc2)no1,,2.91% (inactive)

SMILES,Potency,"activation, negative = inhibition"
COC(=O)[C@]1(C)CCC[C@@]2(C)C3CC[C@]4(OC(C)=O)C[C@@]3(CCC21)CC4=NO (some centres not stated),,0.822% (inactive)
COC(=O)c1ccc(CSc2ccc(S(=O)(=O)N3CCCCC3)cn2)cc1,,-0.29% (inactive)
O=C1C=C(c2cccc(Cl)c2)C[C@@H](c2ccc(F)cc2)C1,,-3% (inactive)
COc1cccc(NC(=O)CN(C)C(=O)CSC(=S)N2CCCC2)c1,,11.8% (inactive)
CC(C)(C)c1ccc(S(=O)(=O)N2CCN(C(=O)c3ccc4c(c3)C(=O)N(Cc3ccncc3)C4=O)CC2)cc1,,0.095% (inactive)
CCc1noc(C)c1C(=O)N1CCN(S(=O)(=O)c2cccc(C(F)(F)F)c2)CC1,,13.5% (inactive)
CCOC(=O)c1ccc(-c2ccc(C(=O)Nc3cccnc3)o2)cc1,2240 nM (active),
O=C1C(C=NCC2CCCO2)=C(O)c2ccccc21 (configuration not stated),2820 nM (active),
CC(=O)c1ccc(NC(=O)c2cc(-c3cccs3)on2)cc1,,-1.85% (inactive)
Cc1ccc(S(=O)(=O)N2CCN(C(=O)COC(=O)c3c(C)noc3C)CC2)c(C)c1,,-0.946% (inactive)
CCCCCc1c(C)nc(N2CCN(Cc3ccc4c(c3)OCO4)CC2)[nH]c1=O,,0.809% (inactive)
CN(CC(=O)NCc1ccc(Cl)cc1)S(=O)(=O)c1cccs1,,0.449% (inactive)
CCOC(=O)c1c(C)[nH]c(C(=O)OCC(=O)N2CCCC2=O)c1C,,5.19% (inactive)
CC1(NC(=O)CCS(=O)(=O)c2ccc(Cl)cc2)CCS(=O)(=O)C1 (configuration not stated),,-0.164% (inactive)
CS(=O)(=O)N1CCN(C(=O)Cc2ccccc2)CC1,,2.51% (inactive)
Cc1ccc(NC(=O)c2csc3c2CCCC3)cc1,1410 nM (active),
Cc1ccc(Nc2nc(N3CCOCC3)nc(N3CCOCC3)n2)cc1Cl,,0.834% (inactive)
Cc1ccc(S(=O)(=O)Nc2nc(CN3CCOCC3)nc3sc(C)c(C)c23)cc1,,3.75% (inactive)
CCC1CCC2(CC1)NC(=O)N(CC(=O)Nc1ccc(OC)cc1)C2=O (configuration not stated),,-5.48% (inactive)
